# A selection: hits, their analogues and other compounds. The true share with any hit is near 8.1%.
# Epigenetic reg – derepresses silenced GFP reporter in murine cells. murine LDR cells, GFP reporter derepression, 30 h. Potency, µM (titrated, usually from 53.9 µM), for the others: top-dose GFP activation, usual class: activators. actives 0.2% (n = 280,000). AID 1865; further: % of control where 0% means no effect; nearly all actives have a fitted effect of over 60% in size
#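 Readout is the number of GFP-expressing murine LDR cells, counted by cytometry following washing. Cells were treated with compound for 30 h at 37 C; the stably integrated CMV-GFP locus is normally silent.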
# Gal4-VP16 FLuc – counter-screen for ROR gamma inhibitors: Gal4-VP16 reporter; Drosophila S2 Gal4-VP16 UAS-luciferase, luminescence, 20 h; Potency, µM (top dose mostly 53.6 µM), for inactives: at the top dose activity, negative = inhibition, usual class: inhibitors; actives 3.5% (n = 310,000);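 further: Gal4-VP16 expression switched on by copper sulfate through the metallothionein promoter; on the % scale 0 is the no-effect control and ±100 the full control effect; nearly all actives have a fitted effect of over 50% in size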
# ClpP mod – qHTS Assay for Activators of ClpP; purified B. subtilis ClpP, FRET peptide cleavage, 20 min; actives 1.9% (n = 340,000); Potency, µM (titrated, usually from 57.5 µM), for inactives: top-dose activity change, negative = active; ATP-dependent Clp protease proteolytic subunit (Bacillus subtilis (strain 168)), P80244; active means well fitted falling curve with a large enough effect; inconclusive means small, poorly fitted or top-dose-only effect; inactive means no such curve, though single readings can be large or run the other way; further: the source files actives as falling curves though it sought activators and does not explain the sign; nearly all actives have a fitted effect of over 65% in size
# Target sequence (P80244 whole entry, looked up): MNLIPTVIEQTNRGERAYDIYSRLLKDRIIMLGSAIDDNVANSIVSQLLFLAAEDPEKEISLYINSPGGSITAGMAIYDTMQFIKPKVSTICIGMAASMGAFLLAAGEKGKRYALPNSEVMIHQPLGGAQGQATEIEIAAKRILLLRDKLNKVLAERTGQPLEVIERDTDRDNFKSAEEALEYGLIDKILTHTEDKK
#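 ClpP 10 microg/mL final, pH 8 Tris/KCl buffer with BSA, glycerol, Tween-20; compound pinned in; FRET-FV substrate; RT 20 min; Ex320/Em430; ΔFRET vs ADEP 5.8 microM, DMSO, no enzyme.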
# Sfp PPTase inh – Sfp phosphopantetheinyl transferase inhibition; Q9F4F7; Biochemical Sfp PPTase activity, qHTS; Potency, µM, for inactives: largest response in the series, negative = inhibition, usual class: inhibitors; actives 3.5% (n = 310,000);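 further: the enzyme is Sfp with the accession as filed and its product quenches rhodamine fluorescence; 0% = enzyme reaction without inhibitor and -100% = no enzyme wells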
#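 Sfp 15 nM + cpd, 15 min RT; start w/ rhodamine-CoA 5 uM, BHQ-2-YbbR 12.5 uM (final); 50 mM Hepes pH 7.6, 10 mM MgCl2, 0.01% NP-40, 0.01% BSA; read 525/598 nm at 0 and 30 min.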
# PINK1 modulator – changes PINK1 expression | PINK1 immunofluorescence, high-content cytometry, 24 h | actives 0.2% (n = 410,000) | Potency, µM (highest dose often 76.6 µM), without a hit: top-dose activation (PINK1 increase), actives largely listed as activators; active means well fitted activation curve with a large enough effect; inconclusive means small, poorly fitted or top-dose-only effect; cell line not stated here; further: % of control where 0% means no effect; nearly all actives have a fitted effect of over 65% in size
#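 PINK1 protein, normally rapidly degraded, was detected by immunofluorescence after 24 hour compound treatment of a stable cell line. Titration data (5 concentrations) came from laser-scanning cytometry, with CCCP-treated wells as controls.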
# RORg inh – ROR gamma (mouse) transcription inhibition; AID 2551; Potency, µM (series often up to 53.6 µM), inactives show at the top dose activity change, negative = inhibition, actives largely listed as inhibitors; P51450; Drosophila S2 Gal4-RORgamma UAS-luciferase reporter, 20 h; actives 5.4% (n = 310,000); further: on the % scale 0 is the no-effect control and ±100 the full control effect; nearly all actives have a fitted effect of over 60% in size
# Target sequence (P51450 whole entry, looked up, the tested form may be a part): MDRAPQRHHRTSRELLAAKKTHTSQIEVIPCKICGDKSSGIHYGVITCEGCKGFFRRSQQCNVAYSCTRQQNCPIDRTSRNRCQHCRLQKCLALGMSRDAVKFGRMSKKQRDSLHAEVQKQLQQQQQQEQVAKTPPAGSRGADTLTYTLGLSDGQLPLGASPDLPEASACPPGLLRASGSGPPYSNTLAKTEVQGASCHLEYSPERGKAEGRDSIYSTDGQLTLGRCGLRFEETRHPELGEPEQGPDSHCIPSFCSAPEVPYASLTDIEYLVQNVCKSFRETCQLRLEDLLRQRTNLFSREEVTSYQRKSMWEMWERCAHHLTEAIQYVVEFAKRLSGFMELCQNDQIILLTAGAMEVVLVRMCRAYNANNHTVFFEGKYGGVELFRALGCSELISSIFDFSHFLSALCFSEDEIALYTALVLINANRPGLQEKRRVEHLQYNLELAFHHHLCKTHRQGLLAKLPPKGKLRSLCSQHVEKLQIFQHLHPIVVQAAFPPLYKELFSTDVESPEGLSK
#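 Luminescence from a UAS-regulated Photinus luciferase reporter in stably transfected Drosophila Schneider cells is measured; decreased signal marks ROR gamma inhibition. Fusion expression is induced by 700 uM copper sulfate for 20 hr.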
# Numbers without * were called inactive; ? = inconclusive; . = no result shown; [ ] = dose if it differs, or a comment. Unless noted, the call rests on the fitted dose curve; in most records, active means well fitted curve in the direction sought with a large enough effect; inconclusive means small, poorly fitted or top-dose-only effect, or another doubt; inactive means no such curve, though single readings can be large; an effect the other way counts as inactive or inconclusive. Potency means the concentration at half of the fitted maximal effect.
SMILES,Epigenetic reg,Gal4-VP16 FLuc,ClpP mod,Sfp PPTase inh,PINK1 modulator,RORg inh
COc1cc2nc(CN(C)CC(=O)Nc3ccc(N4CCOCC4)cc3)[nH]c(=O)c2cc1OC,-3%,?,2%,3.5µM*,0%,5%
COc1ccc(-n2c(=O)c3sc4ccccc4c3n(CC(=O)N3CCCC3)c2=O)cc1,8%,.,-10%,.,1%,.
CN(CC(=O)Nc1ccc(N2CCOCC2)cc1)Cc1c(O)ccc2ccccc12,-3%,18%,.,?,0%,1.8µM*
CC1CCCN(c2nc3nonc3nc2Nc2ccccc2F)C1 (stereo not drawn),1%,4%,3%,0%,2%,20%
Cc1cccc(S(=O)(=O)Nc2ccc(-c3cn4ccccc4n3)cc2)c1,0%,21%,28µM*,-8%,0%,?
Cc1c(Cl)cccc1-n1nc(C)c2c(C(=O)NCc3ccccc3)cc(C3CC3)nc21,-1%,.,13µM*,.,1%,.
CC(C)c1ccc(NC(=O)c2cc3c(s2)-c2ccccc2SC3)cc1,0%,.,-23%,.,-1%,.
NC(=O)Cc1nc2scc(-c3ccccc3)c2c(=O)[nH]1,-2%[10.1 µM],4%[10 µM],.,79µM*,1%,0%
Cn1ncc2c(NCc3ccc(F)cc3)ncnc21,-1%,.,0%,.,-2%,.
CCN(CC)C(=S)Nc1ccc(Cl)c(Cl)c1,0%,?,0%,7%,4%,18µM*
CC(=O)NC(=S)Nc1ccccc1N1CCN(C(=O)c2ccccc2)CC1,5%,5µM*,.,0%,0%,6.3µM*
Cc1cc(NC(=O)c2ccccc2NS(=O)(=O)c2c(C)c(C)cc(C)c2C)no1,0%,-6%,28µM*,-2%,-1%[38.3 µM],4%
Cc1cc(C)c(NC(=O)Cn2c(=O)n(CCC(=O)NCc3ccccc3Cl)c(=O)c3sccc32)c(C)c1,-1%,.,2%,.,1%,.
COc1ccc(/C=C/C(=O)c2ccc(O)cc2)cc1,0%,7.1µM*,-4%,1%,1%,2.5µM*
Cc1cc(C)c(NC(=O)CCn2c(=O)c3cccn3c3cccnc32)c(C)c1,3%,.,-7%,.,-1%,.
CCc1ccc(-n2c(=O)c3c4c(sc3n(Cc3ccccc3C#N)c2=O)CCCC4)cc1,-2%,.,0%,.,2%,.
OCCN1CCN(Cc2ccc3c(c2)CN(Cc2cccn2-c2ccccn2)CCO3)CC1,.,.,.,.,-1%,.
COC(=O)C(C)Sc1nc2c([nH]c3ccccc32)c(=O)n1C (stereo not drawn),1%,17%,-7%,50µM*,6%,?
CC(=O)CCc1c(C)[nH]c2ccc(NC(C)=O)cc2c1=O,1%,-3%,25µM*,8%,1%[38.3 µM],-7%
Cc1nnc2sc(-c3cccc4ccccc34)nn12,-1%,5%,22µM*,-5%,-4%,-14%
O=[N+]([O-])c1cc(Cl)cc(/C=N\Nc2ccccn2)c1O,1%,1.1µM*,1%,11%,1%,0.56µM*
COc1ccc(O)c(/C=c2/sc3nc4cc(C)c(C)cc4n3c2=O)c1,-1%,?,-3%,8.9µM*,2%,?
O=C(NCc1ccccn1)Nc1ccccc1Cl,.,22%,-2%,6%,-1%,19%
S=C(NCCc1ccccc1)NCc1cccc(Cl)c1,.,-6%,0%,-1%,26%,18%
O=C(c1ccncc1)N1N=C(C2CCCCC2)CC1(O)C(F)(F)F (stereo not drawn),3%,?,.,19%,-1%,-26%
SMILES,Epigenetic reg,Gal4-VP16 FLuc,ClpP mod,Sfp PPTase inh,PINK1 modulator,RORg inh
S=C(Nc1ccccc1Cl)N1CCCC(c2ccccc2)=N1,1%,1%,.,-2%,0%,-20%
N#C/C(=C(/O)c1ccc(C(=O)c2ccccc2)cc1)c1nc2ccccc2[nH]1,0%,14%,.,7%,3%,5%
CNCc1ccccc1Sc1ccc(O)c(O)c1,1%,7.1µM*,-2%,?,2%,8.9µM*
CC(=O)Nc1ccc(-c2cn3cc(C)ccc3n2)cc1,0%,?,?,6%,2%,7.1µM*
O=C(NN=C1CCCCCC1)c1cc2ccccc2cc1O,.,?,1%,1%,0%,?
O=C(CSc1cn(CCNC(=O)c2c(F)cccc2F)c2ccccc12)Nc1ccccc1F,-1%,.,1%,.,0%,.
COc1ccccc1C=NNC(=O)c1ccncc1,.,.,.,.,1%,.
COc1ccccc1NC(=O)Cn1c(=O)n(Cc2nc(C)no2)c(=O)c2cc3c(cc21)OCO3,0%,.,?,.,0%,.
CC1=Cc2ccccc2C(C#N)N1C(=O)c1ccccc1 (stereo not drawn),-4%,13µM*,.,-23%,2%,?
COc1ccc(C(=O)NCC2Cc3cc(C)cc(-c4nc5ccccc5s4)c3O2)c(OC)c1OC (stereo not drawn),.,.,.,.,-1%,.
CCCCNC(=S)N(C)/N=C/c1c(F)c(F)c(F)c(F)c1F,-3%,-10%,3%,-6%,-2%,-1%
COCc1c(C(=O)NC2CCCCC2)cnn1-c1nccc(-c2cc(C)sc2C)n1,.,.,.,.,1%,.
CC(C)c1c(C(=O)N(C)C2CCN(C)CC2)cnn1-c1nccc(-c2ccco2)n1,.,.,.,.,2%,.
CCC1(c2ccc(O)cc2)NC(=O)N(C)C1=O (stereo not drawn),.,-3%,.,14%,.,0%
CCOC(=O)c1cc(-c2ccc(OC)cc2)nc2c1c(C)nn2CCC(N)=S,0%,?,.,8%,0%,4.5µM*
O=c1c2oc3ccccc3c2[nH]c(=S)n1-c1ccccc1,-1%,5µM*,-2%,50µM*,0%,?
COc1ccccc1-c1c(-c2ccc(O)cc2O)n[nH]c1C(F)(F)F,3%,11%,-7%,11%,1%,?
Fc1cccc(/C=N/Nc2nncc3ccccc23)c1,.,10µM*,2%,-9%,1%,1.3µM*
CC1CCN(C(=O)c2ccc(Br)c(S(=O)(=O)N3CCOCC3)c2)CC1,.,-7%,.,11%,1%,1%
CCOc1ccccc1CNC(=O)Cc1ccc(NC(=O)N2CCCCc3ccccc32)cc1,0%,.,0%,.,-1%,.
O=C(Cn1c2[n+](c3ccccc31)CC(O)CS2)c1ccccc1 (stereo not drawn),-2%,1%,3.2µM*,5%,3%,2%
CCCCOc1ncnc2c1[nH]c1ccc(OCC)cc12,0%,5%,-29%,6%,-1%[38.3 µM],2%
Cc1ccc(NC(=O)CCC(=O)c2ccc(F)cc2)cc1Cl,0%,-2%,25µM*,14%,0%,-4%

# Screening data from PubChem BioAssay.
